Assay outcomes as filed in PubChem.
aSyn UTR act: Activators working through SNCA 5'UTR binding (MLPCN) | alpha-synuclein 5'UTR reporter, activators screen | activity score, % (tested at 7.5 µM), hits read low | hit rate 7.1% among 300,000 | AID 1814; in the data active = activity score below about -60%
* hit, by the source's call. A selection follows.

SMILES | aSyn UTR act
COc1cc2c(c(OC)c1OC)-c1ccc(O)c(=O)cc1C(NC(C)=O)CC2 (stereo not given) | 90
COc1ccc(P2(=O)Nc3ccccc3N2)cc1 | -139*
O=C(C1CC(c2ccc(Cl)c(Cl)c2)=NO1)N1CCC2(CC1)OCCO2 (stereo not given) | -131*
c1ccc(CN2CCc3nc4ccccc4cc3C2)cc1 | -171*
CN1C(=O)/C(=C\c2ccc(N3CCCCC3)o2)C(=O)NC1=S | -162*
Cn1cnc([N+](=O)[O-])c1Sc1ccc([N+](=O)[O-])cc1 | -66*
N=C1c2ccccc2CN1CC(=O)c1ccccc1 | -186*
COc1cc(/C=C/C(=O)c2c(O)n(CCc3ccccc3)c(=O)[nH]c2=O)ccc1O | -69*
COC(=O)c1nc(-c2ccc3c(n2)C(=O)C(N)=C(OC)C3=O)c(N)c(-c2ccc(OC)c(OC)c2O)c1C | 97
C[C@H]1C[C@@H](C)C(=O)[C@@H]([C@H](O)CC2CC(=O)NC(=O)C2)C1 | 97
Cc1ccc(-c2cc(-c3ccc(C)cc3)[n+](-c3ccc(C(=O)[O-])cc3)c(-c3ccc(C)cc3)c2)cc1 | 83
Fc1ccc(C(OCCN2CCN(CCCc3ccccc3)CC2)c2ccc(F)cc2)cc1 | 106
Cc1cccc(N2C(=O)NC(=O)/C(=C\C=C\c3ccco3)C2=O)c1 | -131*
NC(Cc1nc2ccccc2[nH]1)c1ccc(Cl)cc1 (stereo not given) | -167*
CC/C=C/CC(=O)N[C@@H](c1ccccc1)[C@@H](O)C(=O)O[C@H]1C[C@@]2(O)[C@@H](OC(=O)c3ccccc3)C3[C@](C)(C(=O)[C@H](OC(C)=O)C(=C1C)C2(C)C)[C@@H](O)C[C@H]1OC[C@@]31OC(C)=O (stereo not given in full) | 77
CCCCCCOC(=O)c1ccccc1N | -136*
Cn1ccc(NC(=O)CCl)n1 | -70*
Cc1cc(C(=O)CS(=O)(=O)c2ccc(F)cc2)cc(C)c1OC(=O)N(C)C | -135*
CCC(CC)NCc1c[nH]c2ccccc12 | -62*
Clc1ccccc1Nc1ncnc(-n2cccc2)n1 | -160*
COc1cc2c(c(OC)c1OC)-c1ccc(O)cc1[C@@H](NC(C)=O)CC2 | 61
COc1ccc(/C=C/C2=CCN(C)CC2)cc1 | -79*
Cc1nc2cc(-c3ccccc3)nn2c(C)c1CCC(=O)N1CCC2(CC1)OCCO2 | 79
Cc1nc2ccccc2c(=O)n1-c1ccc(Br)cn1 | -176*
CC(=O)O[C@@H]1/C=C/[C@](C)(O)C[C@@H](C)C/C=C/[C@H]2[C@H](O)C(C)=C(C)[C@H]3[C@H](Cc4ccccc4)NC(=O)[C@@]123 | 117
SMILES | aSyn UTR act
CCC(C)/C=C(C)/C=C/C1=CC2=C(Cl)C(=O)C(C)(OC(C)=O)C(=O)C2=CO1 (stereo not given) | -96*
CC(Cc1ccccc1)NC(=O)NC(C)Cc1ccccc1 (stereo not given) | -134*
Cc1nn(CC(C)C)c(Cl)c1C(=O)NC1CCC(C)CC1 (stereo not given) | -123*
Nc1ccccc1C(=O)OCC(=O)c1ccc2c(c1)OCCO2 | -64*
C=C1C(=O)O[C@@H]2C[C@@H](C)[C@@H]3C4OC4C(=O)[C@@]3(C)[C@@H](O)[C@H]12 (stereo not given in full) | -221*
O=c1c2ccccc2nc(/C=C/c2ccc([N+](=O)[O-])o2)n1-c1ccc(O)cc1 | 100
CCN(CC)C(=O)c1ccc(NC(=O)c2cccc(F)c2)cc1 | -80*
Cc1cccc(-n2c(/C=C/c3ccc([N+](=O)[O-])o3)nc3ccccc3c2=O)c1 | -212*
C/C=C(\C)C(=O)N[C@@H](c1ccccc1)[C@@H](O)C(=O)O[C@H]1C[C@@]2(O)[C@@H](OC(=O)c3ccccc3)C3[C@](C)(C(=O)[C@H](OC(C)=O)C(=C1C)C2(C)C)[C@@H](O)C[C@H]1OC[C@@]31OC(C)=O (stereo not given in full) | 104
O=C1NC(=O)C(=Cc2cccc(OCCOc3ccccc3)c2)C(=O)N1 | -87*
Cc1ccc2nc(N3CCN(C)CC3)[nH]c2c1 | -96*
CC1CC(OP(O)(=S)c2ccc(N(C)C)cc2NC(=O)c2cccs2)CC(C)(C)C1 (stereo not given) | -113*
CC/C(=N\N1CCCCC1)c1c(O)[nH]c(=O)[nH]c1=O | 59
C=C1C(=O)O[C@H]2C[C@@H](C)[C@@H]3C=CC(=O)[C@@]3(C)C[C@H]12 | -151*
CN1C(=O)C(=Cc2ccc(OCC(=O)Nc3ccccc3)cc2)C(=O)N(C)C1=O | -78*
O=C(Nc1cccc(Cl)c1)c1c(O)c2c(n(Cc3ccco3)c1=O)CCCC2 | -87*
CN1CCc2nc(SCC(=O)OC(C)(C)C)c(C#N)cc2C1 | -281*
CCCCCCn1c(=O)c(C(=O)Nc2ncccc2O)c(O)c2ccccc21 | 92
C[C@H]1O[C@@H](OC2CC[C@]3(C=O)[C@H]4CC[C@]5(C)[C@@H](C6=CC(=O)OC6)CC[C@]5(O)[C@@H]4CC[C@]3(O)C2)CC2OC(C)(C)OC21 (stereo not given in full) | 96
Nc1c(C(=O)NCc2ccco2)c2nc3ccccc3nc2n1CCN1CCCCC1 | -103*
CC1(C)CN=C(NCc2ccccc2Cl)S1 | -92*
Cn1c(NN=O)nc2ccccc21 | 69
O=C(NC1(C(F)(F)F)Oc2ccc(Cl)cc2O1)N1CCC2(CC1)OCCO2 (stereo not given) | -73*
COc1cccc(OCc2cc(C(=O)N3C[C@H]4C[C@@H](C3)c3cccc(=O)n3C4)no2)c1 | -174*
CCCCn1c(O)c(/C(C)=N/NC(=O)Nc2ccccc2)c(=O)[nH]c1=O | -99*
SMILES | aSyn UTR act
CCCCc1nc2ccccc2c(=O)n1-c1ccccc1[N+](=O)[O-] | -73*
Nc1c2c(nc3sc4c(c13)CCCC4)CCCCC2 | -170*
O=C(Nc1ccc(Cl)c(Cl)c1)c1ccco1 | -170*
CCN(CC)C(=O)c1ccc(NC(=O)Nc2ccccc2F)cc1 | 59
C=C1C(=O)O[C@@H]2C[C@@H](C)[C@@H]3C=CC(=O)[C@@]3(C)[C@@H](OC(=O)CC(=O)O[C@H]3[C@@H]4C(=C)C(=O)O[C@@H]4C[C@@H](C)[C@@H]4C=CC(=O)[C@]43C)[C@H]12 | 116
CCCCCCC[n+]1ccc(-c2cc[n+](CCCCCCC)cc2)cc1 | 92
CN(C)c1ccc(/C=C/C=C/c2sc3ccccc3[n+]2C)cc1 | 60
CC1(C)C[C@H]2C=C(C=O)[C@]3(C=O)C[C@]3(C)[C@H]2C1 | 117
CCc1ccc(NC(=O)CCNC(=O)N2C[C@H]3C[C@@H](C2)c2cccc(=O)n2C3)cc1 | -70*
C=CCN=C(SCC(=O)c1ccc(Cl)cc1)c1c(O)n(C)c(=O)n(C)c1=O | -71*
COc1ccc(CNCCc2c(C)[nH]c3ccc(OC(F)(F)F)cc23)c(OC)c1 | 90
CC12CC[C@H]3[C@@H](CCC4(O)C[C@H](O)CCC34/C=N/NC(=O)c3ccccc3O)C1(O)CCC2C1=CC(=O)OC1 (stereo not given in full) | 77
Cc1cc(OCCN2CC2)c2ccccc2n1 | -73*
Cc1cc(N(CCCl)CCCl)ccc1/C=N/N=C(\N)c1cnccn1 | -74*
CCn1c(NN=O)nc2ccccc21 | 74
Cc1ccccc1NC(=O)CCl | -71*
O=C(c1cc2c(s1)-c1ccccc1OC2)N1CCC2(CC1)OCCO2 | -129*
Cc1cc(C)cc(N2C(=O)NC(=O)/C(=C\C=C\c3ccco3)C2=O)c1 | -116*
